The campaign covered roughly 390,000 compounds. About 17,000 (4.4%) were called active. About 8% were inconclusive and are not listed. Calls come from the whole dose curve; as a rule, active = well fitted inhibition curve with a large enough effect; inconclusive = small, poorly fitted or top-dose-only effect; inactive = no such curve, though single readings can be large or run the other way. The entries come from a sample that favours actives as a whole. A call without a number means that no potency is given here.
Target: Lysine-specific demethylase 4A (Homo sapiens) (UniProt O75164)
Sequence (O75164 whole entry, looked up, the tested form may be a part): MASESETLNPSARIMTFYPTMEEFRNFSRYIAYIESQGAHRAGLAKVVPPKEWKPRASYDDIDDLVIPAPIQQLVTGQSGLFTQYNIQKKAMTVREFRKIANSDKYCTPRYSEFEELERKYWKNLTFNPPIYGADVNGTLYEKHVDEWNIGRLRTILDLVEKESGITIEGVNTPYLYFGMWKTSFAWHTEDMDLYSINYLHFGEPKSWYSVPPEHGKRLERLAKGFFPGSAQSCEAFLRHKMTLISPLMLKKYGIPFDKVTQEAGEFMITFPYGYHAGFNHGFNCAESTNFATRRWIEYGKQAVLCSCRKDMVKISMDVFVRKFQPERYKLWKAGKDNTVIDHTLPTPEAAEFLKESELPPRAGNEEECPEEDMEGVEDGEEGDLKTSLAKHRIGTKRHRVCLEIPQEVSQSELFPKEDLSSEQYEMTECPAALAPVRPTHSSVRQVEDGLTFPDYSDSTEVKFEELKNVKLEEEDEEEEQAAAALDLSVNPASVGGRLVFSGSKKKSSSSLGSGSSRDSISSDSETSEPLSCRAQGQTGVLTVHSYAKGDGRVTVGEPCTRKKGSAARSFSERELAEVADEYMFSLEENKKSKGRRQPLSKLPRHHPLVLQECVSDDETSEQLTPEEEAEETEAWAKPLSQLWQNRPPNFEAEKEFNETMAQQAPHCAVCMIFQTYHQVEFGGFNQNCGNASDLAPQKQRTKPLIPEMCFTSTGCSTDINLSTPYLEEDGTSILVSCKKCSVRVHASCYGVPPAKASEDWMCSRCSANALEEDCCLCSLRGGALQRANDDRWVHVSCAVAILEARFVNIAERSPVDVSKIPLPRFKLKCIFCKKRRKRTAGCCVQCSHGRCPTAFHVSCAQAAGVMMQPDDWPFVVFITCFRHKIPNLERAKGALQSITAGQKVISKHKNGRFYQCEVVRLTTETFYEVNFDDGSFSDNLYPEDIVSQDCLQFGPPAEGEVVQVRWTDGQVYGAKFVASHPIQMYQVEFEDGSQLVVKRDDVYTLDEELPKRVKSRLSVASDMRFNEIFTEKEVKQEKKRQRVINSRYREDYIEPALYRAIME
Experiment: qHTS Assay for Inhibitors of JMJD2A-Tudor Domain; note: nearly all actives have a fitted effect of over 50% in size
Settings: AlphaScreen JMJD2A-Tudor / H3K4me3 peptide binding; series mostly up to 114 µM
Potency is the fitted concentration of half-maximal effect.

| SMILES | Potency |
| --- | --- |
| COc1ccccc1NC(=O)CN1C(=O)c2ccccc2Sc2ccc(C(=O)N3CCCC3)cc21 | inactive |
| Cc1cccc(NC(=O)N2CCN(C)c3ncccc32)c1C | inactive |
| N#Cc1nc(NCc2ccc(Cl)c(Cl)c2)c2ncn(CCCO)c2n1 | inactive |
| COc1ccc(NC(=O)CSC2=Nc3ccccc3C3=NC(CC(=O)NCc4ccccc4OC)C(=O)N23)cc1Cl (centres undefined) | inactive |
| COCCNC(=O)Nc1ccc2nc(-c3ccco3)c(-c3ccco3)nc2c1 | 20 µM (active) |
| CC(N=Cc1nc(-c2ccccc2)oc1O)c1ccccc1 (centres undefined) | 79.4 µM (active) |
| CCOC(=O)c1c(NC(=O)CSc2nccc(=O)[nH]2)sc(C)c1C | inactive |
| Cc1cc(N2C(=O)C(=O)/C(=C(/O)c3ccccc3)C2c2cccc(Br)c2)no1 (centres undefined) | inactive |
| O=C(c1cn2ccccc2n1)N1CCc2c([nH]c3ccccc23)C1c1ccccn1 (centres undefined) | inactive |
| O=C(CSc1nc(Nc2ccc(F)c(F)c2)c2ccccc2n1)c1ccc(Cl)cc1 | inactive |
| COc1ccc(C)cc1-n1nnnc1SCc1nc2ccccc2c(=O)[nH]1 | inactive |
| Cc1cc(C)c(NC(=O)c2cc3sc(Cl)cc3n2C)c(C)c1 | inactive |
| Cc1ccc(S(=O)(=O)/N=S(\C)C(C)C)cc1 (centres undefined) | 50.1 µM (active) |
| COC(=O)c1ccccc1NS(=O)(=O)c1ccc2c(c1)CCCN2C(C)=O | inactive |
| COc1ccc(OC)c(-c2csc(-c3c(N)c(C(=O)c4ccccc4)n4ccccc34)n2)c1 | inactive |
| COc1cc(/C=N/NC(=S)Nc2cccnc2)cc(OC)c1O | inactive |
| Cc1ccc(CN2CCN(c3ncccn3)CC2)c(C)c1 | 14.1 µM (active) |
| O=C(c1ccc(CS(=O)(=O)c2ccccc2)o1)N1CCN(c2ccccc2)CC1 | 56.2 µM (active) |
| Cc1ccc(NC(=O)C2CCN(S(=O)(=O)c3cc(-c4noc(C)n4)ccc3C)CC2)c(C)c1 | inactive |
| CCc1ccc(NC(=O)Cn2c(=O)n(CCC(=O)NCc3ccc4c(c3)OCO4)c(=O)c3ccccc32)cc1 | inactive |
| CCOC(=O)c1c(NC(=O)c2cc(CC)on2)sc(C(C)=O)c1C | inactive |
| O=S(=O)(c1ccccc1)c1nc(-c2ccccc2)oc1NCCCN1CCOCC1 | inactive |

| SMILES | Potency |
| --- | --- |
| O=C1c2cccc3cccc(c23)C(=O)N1CCCCCc1n[nH]c(=S)o1 | 89.1 µM (active) |
| COc1ccc(C(=O)/C=C/Nc2ccccn2)cc1 | inactive |
| CCOc1ccc(CNC(=O)Cn2cc3c(n2)-c2c(oc(C(=O)N4CCCC4)c2C)CC3)cc1 | inactive |
| CCOC(=O)c1c(NC(=O)c2ccc(S(=O)(=O)N3CCCC(C)C3)cc2)sc2c1CCN(C(C)C)C2 (centres undefined) | inactive |
| CC1CCN(S(=O)(=O)c2nnc(NC(=O)COc3ccccc3F)s2)CC1 | inactive |
| COCCCNC(NC(=O)c1ccc(C)cc1)C(Cl)(Cl)Cl (centres undefined) | inactive |
| COc1ccc(NC(=O)c2sc3nc(-c4cc5cccc(OC)c5oc4=O)[nH]c(=O)c3c2C)cc1 | inactive |
| COc1ccc(-c2nc(CN3CCN(c4ncccn4)CC3)c(C)o2)cc1C | inactive |
| CCCS(=O)(=O)N1CCC(n2c(C(F)(F)F)nc3cccnc32)CC1 | inactive |
| Cc1nn(CC(=O)O)c(=O)c2cc3cc(F)ccc3n12 | inactive |
| Cc1ccc(C)c(N2CCN(C(c3ccccc3)c3nnc(-c4ccccc4)o3)CC2)c1 (centres undefined) | inactive |
| CC1(C)NC(=O)N(CCOc2cccc(Oc3ccccc3)c2)C1=O | inactive |
| CCCCN(CC)CCCNC(=O)Cn1ncc2c([nH]c3ccc(C)cc32)c1=O | inactive |
| Cc1cccc(N2CCN(C(=O)c3oc(=O)c4ccccc4c3-c3ccccc3)CC2)c1C | inactive |
| Cc1ccc(CNC(=O)CCc2c(C)nc3c(c(C)nn3-c3ccccc3)c2C)cc1 | inactive |
| COc1ccnc(Oc2ccccc2)c1-c1ncn[nH]1 | inactive |
| CC(C)(C)NS(=O)(=O)c1ccc(NC(=O)NC2CCCCC2)cc1 | inactive |
| COc1ccc2ncc3c(-c4ccc(C)c(C)c4)nn(CC(=O)NC4CCCC4)c3c2c1 | inactive |
| CC1CCCCN1Cc1c(O)ccc2c(=O)c(-c3cccc(Cl)c3)c(C(F)(F)F)oc12 (centres undefined) | inactive |
| CCOC(=O)C1C(=O)NCC1c1ccccc1 (centres undefined) | inactive |
| CCCCN1C(=O)/C(=C2/C=CC=CN2C)SC1=S | 44.7 µM (active) |
| Cc1ccc(NCc2n[nH]c(=S)n2-c2ccccc2)cc1Cl | inactive |

| SMILES | Potency |
| --- | --- |
| CCCc1cc(=O)oc2c(C)c(O)c(CN3CCCCC3)cc12 | inactive |
| Cc1c(C)n2c(SCC(=O)N3CCCC3)nnc2[nH]c1=O | inactive |
| O=C(CC1C(=O)N(c2ccccc2)C(=O)N1CCc1cccs1)Nc1ccc(F)cc1 (centres undefined) | inactive |
| Cc1cc(=O)oc2cc(OC(C)C(=O)Nc3ccc(N4CCOCC4)cc3)ccc12 (centres undefined) | 89.1 µM (active) |
| O=C(COc1ccc(Cl)cc1)Nc1ccccc1OCc1cc(=O)n2ccccc2n1 | inactive |
| COc1ccc(-c2cc(=O)oc3cc(OC(C)C(=O)Nc4ccc(CN5CCOCC5)cc4)ccc23)cc1 (centres undefined) | inactive |
| CCOC(=O)N1CCc2c(sc3c2C(=O)NC(c2ccccc2F)N3)C1 (centres undefined) | inactive |
| COc1ccc(-c2nc(C)c(CCNC(=O)c3ccc(C(F)(F)F)cc3)s2)cc1OC | inactive |
| Cc1ccc(CN2CCCn3nc(C(=O)NCc4ccccc4Cl)cc3C2=O)cc1 | inactive |
| CC1CCCN(CC(=O)Nc2cc(Cl)ccc2Oc2ccccc2)C1 (centres undefined) | inactive |
| Cc1cccc(CCNC(=O)c2ccc3c(c2)nc2n3CCC(C)C2)c1 (centres undefined) | inactive |
| O=C(Nc1ccc(S(=O)(=O)N2CCCCC2)cc1)C1CC(=O)N(c2ccc(F)cc2)C1 (centres undefined) | inactive |
| CCOc1ccc(N(Cc2ccccc2)C(=O)c2nc(S(C)(=O)=O)ncc2Cl)cc1 | inactive |
| CN1CCOc2cc(S(=O)(=O)N3CCN(S(=O)(=O)c4c(F)cccc4F)CC3)cnc21 | inactive |
| CCc1nnc(NC(=O)c2nc3nccc(C)n3n2)s1 | 35.5 µM (active) |
| CCc1cc2c(cc3c(=O)n(CC(=O)NCCc4ccc(OC)c(OC)c4)ncn32)s1 | 89.1 µM (active) |
| CCOC(=O)c1ccc(N2C(=O)c3[nH]nc(-c4ccccc4)c3C2c2ccc(C(C)C)cc2)cc1 (centres undefined) | inactive |
| COc1ccc(CCNC2=C(Cl)C(=O)N(Cc3ccccc3)C2=O)cc1OC | inactive |
| COc1ccccc1CN1CCN(C(c2ccccc2)c2ccccc2)CC1 | 50.1 µM (active) |
| C/C(=N\NC(=O)c1ccccc1F)c1ccccn1 | 35.5 µM (active) |
